Results on 27 compounds are retold here after PubChem BioAssay.

Where “and” joins values, the source holds several entries; their conditions need not be identical. Equal entries are not always repeated. Calls of active or inactive are those of the source.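 The calls were made as follows, unless noted: active = compounds killing one labelled cell type while sparing the other, by normalised counts and ratio limits, not self-fluorescent; inactive = the rest.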

The nature of assay [1]: differential killing of epithelial or mesenchymal cells, primary screen, imaging, PC-3E GFP, TEM4-18 mCherry, co-culture (AID 1345086).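 As to all read-outs here: cells exposed to compound for 72 h before imaging.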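 As to red/green cell ratio (normalised): normalised mesenchymal count divided by normalised epithelial count so high means epithelial killing.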 The settings on record: imaging cell counts, at 1 µM; for red/green cell ratio (normalised): actives lie on both sides, counts scaled to control wells, 1 = unselective.
In assay [2] the test system is Aerobactin synthetase IucA (Klebsiella pneumoniae). Description: IucA aerobactin synthetase inhibitors, biochemical, Tocris library, absorbance (AID 1345561; call rule not given here;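 also: 100% = enzyme without compound and 0% = no enzyme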). The settings on record: purified IucA enzyme assay, absorbance (OD) read-out; stronger effect = lower value;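 tested at 8 µM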.
Setting [3] is: measured here: epithelial PC-3E GFP cell survival.
The mark [4] stands for this setting: measured here: mesenchymal TEM4-18 mCherry cell survival.

Usually remaining activity stands for the signal under treatment as a percentage of the control signal.

Turning to `NCCS`, in assay [1], the red/green cell ratio (normalised) is 1.27 (inactive). Also, the normalised cell number turned out to be 0.91 in assay [1] (setting [3]) and 1.16 in assay [1] (setting [4]).

On to `COc1ccc(C(=O)c2ccccc2O)c(O)c1`, for which the red/green cell ratio (normalised) in assay [1] is 1.27 (inactive). The normalised cell number in assay [1] (setting [3]) is 1.28; in assay [1] (setting [4]) it was 1.63.

Take `NCCCC[C@H](N[C@@H](CCc1ccccc1)C(=O)O)C(=O)N1CCC[C@H]1C(=O)O`: the red/green cell ratio (normalised) in assay [1] was 1.65 (inactive). The normalised cell number in assay [1] (setting [3]) amounted to 0.22; in assay [1] (setting [4]) it was 0.36.

Turning to `Cc1nnc(SCC2=C(C(=O)O)N3C(=O)[C@@H](NC(=O)Cn4cnnn4)[C@H]3SC2)s1`, the red/green cell ratio (normalised) in assay [1] was 0.96 (inactive). Besides, the normalised cell number is 1.16 in assay [1] (setting [3]) and 1.12 in assay [1] (setting [4]).

Consider `Nc1c2ccccc2nc2ccccc12`, for which the red/green cell ratio (normalised) in assay [1] is 0.95 (inactive). The results for the normalised cell number in assay [1] (setting [3]) and in assay [1] (setting [4]) were 0.63 and 0.6, respectively.

Turning to `CN1CCN(c2cc3c(cc2F)c(=O)c(C(=O)O)cn3-c2ccc(F)cc2)CC1`, in assay [1], the red/green cell ratio (normalised) is 1.21 (inactive) and 1.18 (inactive). Further, the normalised cell number was 0.99 and 0.72 in assay [1] (setting [3]); 1.2 and 0.85 in assay [1] (setting [4]).

Consider `CCN(CC)CCNC(=O)c1cc(S(C)(=O)=O)ccc1OC`, for which the red/green cell ratio (normalised) in assay [1] was 1.26 (inactive). Besides, the normalised cell number in assay [1] (setting [3]) is 0.93; in assay [1] (setting [4]) it was 1.16.

As for `CCCCC(CC)CN1CN(CC(CC)CCCC)CC(C)(N)C1` (stereo not drawn), the red/green cell ratio (normalised) in assay [1] was 1.02 (inactive). For the same compound, the normalised cell number in assay [1] (setting [3]) was found to be 0.84; in assay [1] (setting [4]) it was 0.85.

Consider `CCCCCCCCCCCCCCCCOP(=O)([O-])OCC[N+](C)(C)C`, for which the red/green cell ratio (normalised) in assay [1] was 0.8 (inactive). Further, the normalised cell number came to 1.32 in assay [1] (setting [3]) and 1.06 in assay [1] (setting [4]).

`NC(=O)NC1NC(=O)NC1=O` (stereo not drawn): in assay [1], the red/green cell ratio (normalised) is 1.05 (inactive). The normalised cell number came out at 1.06 in assay [1] (setting [3]) and 1.11 in assay [1] (setting [4]).

Turning to `Cn1c(=O)c2c(ncn2CCO)n(C)c1=O`, in assay [1], the red/green cell ratio (normalised) was 1.06 (inactive). The normalised cell number in assay [1] (setting [3]) was 0.95; in assay [1] (setting [4]), 1.01.

For `CCCCOc1ccc(OCCCN2CCOCC2)cc1`, the red/green cell ratio (normalised) in assay [1] is 0.85 (inactive). Further, the normalised cell number in assay [1] (setting [3]) amounted to 1.15; in assay [1] (setting [4]), 0.98.

Take `CC(=O)Oc1cccc2c1C(=O)c1c(OC(C)=O)cc(C(=O)O)cc1C2=O`: in assay [1], the red/green cell ratio (normalised) is 0.93 (inactive). Moreover, the normalised cell number in assay [1] (setting [3]) turned out to be 1.07; in assay [1] (setting [4]), 0.99.

As to `CC(N)C(=O)OC(C)(C)Cc1ccc(Cl)cc1` (stereo not drawn), in assay [1], the red/green cell ratio (normalised) was 1.21 (inactive). Besides, the figures for the normalised cell number in assay [1] (setting [3]) and in assay [1] (setting [4]) were 0.96 and 1.16, respectively.

As to `NC(=O)c1ccc([N+](=O)[O-])cc1Cl`, the red/green cell ratio (normalised) in assay [1] was 1.37 (inactive). The normalised cell number in assay [1] (setting [3]) was 0.87; in assay [1] (setting [4]), 1.19.

Regarding `O=C1OCCN1/N=C/c1ccc([N+](=O)[O-])o1`, the red/green cell ratio (normalised) in assay [1] was 1.17 (inactive). In addition, the normalised cell number was 0.95 in assay [1] (setting [3]) and 1.11 in assay [1] (setting [4]).

With `C[n+]1c2cc(N)ccc2cc2ccc(N)cc21` (tested in a mixture with another compound), the red/green cell ratio (normalised) in assay [1] is 0.5 (inactive). For the same compound, the normalised cell number in assay [1] (setting [3]) amounted to 0.56; in assay [1] (setting [4]), 0.28.

As to `COc1ccccc1OCC(O)CO` (stereo not drawn), the red/green cell ratio (normalised) in assay [1] is 1.05 (inactive). Besides, the normalised cell number was 1.11 in assay [1] (setting [3]) and 1.17 in assay [1] (setting [4]).

`C[C@@H]1CN(c2c(F)c(F)c3c(=O)c(C(=O)O)cn(C4CC4)c3c2F)C[C@H](C)N1`: the red/green cell ratio (normalised) in assay [1] was 1.1 (inactive) and 1 (inactive). Further, the normalised cell number in assay [1] (setting [3]) is 1.07 and 1.13; in assay [1] (setting [4]), 1.18 and 1.13.

For `CCC(Cc1c(I)cc(I)c(N)c1I)C(=O)O` (stereo not drawn), in assay [1], the red/green cell ratio (normalised) is 1.11 (inactive). For the same compound, the normalised cell number in assay [1] (setting [3]) turned out to be 1.2; in assay [1] (setting [4]), 1.33.

On to `Cc1ccsc1/C=C/C1=NCCCN1C`, for which the red/green cell ratio (normalised) in assay [1] was 1.28 (inactive). For the same compound, the normalised cell number stood at 1.08 in assay [1] (setting [3]) and 1.38 in assay [1] (setting [4]).

For `Oc1cccc(O)c1`, the red/green cell ratio (normalised) in assay [1] is 1.34 (inactive). Moreover, the normalised cell number in assay [1] (setting [3]) is 0.71; in assay [1] (setting [4]), 0.95.

With `CCCCC1C(=O)N(c2ccccc2)N(c2ccccc2)C1=O`, the red/green cell ratio (normalised) in assay [1] was 0.97 (inactive). The normalised cell number was 1.22 in assay [1] (setting [3]) and 1.19 in assay [1] (setting [4]).

As for `Cc1cc(C)nc(NS(=O)(=O)c2ccc(N)cc2)n1`, the red/green cell ratio (normalised) in assay [1] is 1.29 (inactive). The figures for the normalised cell number in assay [1] (setting [3]) and in assay [1] (setting [4]) were 1.02 and 1.31, respectively.

Regarding `Cc1cc(CC(=O)O)n(C)c1C(=O)c1ccc(Cl)cc1`, the red/green cell ratio (normalised) in assay [1] was 0.89 (inactive). Besides, the normalised cell number was found to be 1.1 in assay [1] (setting [3]) and 0.98 in assay [1] (setting [4]).

As for `CSc1ccc2c(c1)C(N1CCN(C)CC1)Cc1ccccc1S2` (stereo not drawn), the red/green cell ratio (normalised) in assay [1] was 1.1 (inactive). Besides, the normalised cell number in assay [1] (setting [3]) is 0.72; in assay [1] (setting [4]), 0.79. Besides, the remaining activity in assay [2] was 107% (inactive).

On to `O=C(O)CN1C(=O)c2cccc3cccc(c23)C1=O`, for which the red/green cell ratio (normalised) in assay [1] is 1.28 (inactive). For the same compound, the normalised cell number in assay [1] (setting [3]) was determined as 1; in assay [1] (setting [4]), 1.28. Besides, the remaining activity in assay [2] was 110% (inactive).
